TMEM16A act = TMEM16A chloride channel activators or potentiators, primary screen, cell-based, HTS. 0.3% of 340,000 active. Anoctamin-1 (Mus musculus), Q8BHY3. AID 623877, 2012. B-score at 10 µM. HEK293 TMEM16A/YFP-H148Q/I152L, iodide quench fluorescence; hits give low values;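 active means fluorescence-ratio B-score plate-corrected deviation score at least 3 library SD below zero, with starting fluorescence score within 5 deviations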;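 further: channel opened by trigger with iodide after compound preincubation; score built on the fluorescence ratio of max minus min over baseline; more negative score means more quench and so TMEM16A activation or potentiation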
Target sequence (Q8BHY3 whole entry, looked up): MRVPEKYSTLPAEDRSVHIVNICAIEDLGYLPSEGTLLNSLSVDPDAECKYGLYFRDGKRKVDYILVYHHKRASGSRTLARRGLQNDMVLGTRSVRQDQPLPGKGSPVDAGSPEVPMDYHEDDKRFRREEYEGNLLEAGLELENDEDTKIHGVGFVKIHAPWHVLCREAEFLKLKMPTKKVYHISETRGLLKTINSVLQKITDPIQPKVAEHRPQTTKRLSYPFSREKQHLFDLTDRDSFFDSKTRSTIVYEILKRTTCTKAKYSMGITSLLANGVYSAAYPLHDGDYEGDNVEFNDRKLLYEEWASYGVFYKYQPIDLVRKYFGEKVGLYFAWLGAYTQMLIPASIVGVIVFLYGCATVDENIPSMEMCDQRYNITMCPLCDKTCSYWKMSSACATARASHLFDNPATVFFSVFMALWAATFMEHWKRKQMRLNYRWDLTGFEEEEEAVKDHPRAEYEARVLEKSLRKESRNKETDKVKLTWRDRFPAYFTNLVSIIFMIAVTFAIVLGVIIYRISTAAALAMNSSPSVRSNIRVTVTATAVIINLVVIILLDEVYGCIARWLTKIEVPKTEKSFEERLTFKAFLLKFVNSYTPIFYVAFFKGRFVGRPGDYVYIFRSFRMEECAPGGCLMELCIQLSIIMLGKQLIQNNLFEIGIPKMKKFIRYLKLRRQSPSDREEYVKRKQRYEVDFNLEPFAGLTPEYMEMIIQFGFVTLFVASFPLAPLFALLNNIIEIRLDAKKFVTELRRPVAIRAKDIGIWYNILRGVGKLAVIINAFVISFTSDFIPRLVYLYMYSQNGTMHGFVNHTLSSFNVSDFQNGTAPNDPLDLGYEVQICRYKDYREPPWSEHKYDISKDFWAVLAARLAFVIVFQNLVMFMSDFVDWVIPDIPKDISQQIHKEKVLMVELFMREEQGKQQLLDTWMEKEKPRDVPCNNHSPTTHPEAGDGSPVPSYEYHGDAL
aSyn UTR inh = MLPCN primary screen, SNCA 5' untranslated region. 0.82% of 300,000 active. inhibition, % (tested at 7.5 µM). alpha-synuclein 5'UTR reporter, inhibitor activity; in the data active means inhibition above about 60%;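 further: H4 neuroglioblastoma cells stably carrying SNCA 5'UTR luciferase fusion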
697 NFkB inh = inhibitors of PMA/ionomycin-induced NF-kB reporter, 697 cells, primary screen, B-cell NF-kB inhibitor project, cell-based, luminescence, uHTS | 0.33% of 330,000 active | 697 B-cell NF-kB luciferase reporter, 16 h | AID 435022, 2010 | inhibition, % at 4 µM; in the data active means inhibition above about 35%
Jurkat NFkB inh = inhibitors of induced NF-kB luciferase reporter, primary screen, TCR NF-kB activation inhibitor project, cell-based, luminescence, uHTS | Jurkat, PMA/ionomycin-induced NF-kB luciferase reporter | 0.53% of 330,000 active | inhibition, % at 4 µM; in the data active means inhibition above about 50%
KLF5 inh = KLF5 expression inhibitors, primary screen, DLD-1 cells, luminescence; DLD-1 KLF5 promoter-luciferase reporter; inhibition, % at 5 µM; 0.23% of 290,000 active;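 active means inhibition above a per-plate limit of that plate's mean compound inhibition plus 3 SD, cut at about 60% in these data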;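 further: higher means less KLF5 promoter-driven luciferase light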
TMEM16A inh = TMEM16A chloride channel inhibitors, primary screen, cell-based, HTS; HEK293 TMEM16A/YFP iodide influx fluorescence, ionomycin; 1.2% of 310,000 active; normalized B-score (activity score, 25-100; higher = stronger inhibition) at 10 µM; Anoctamin-1 (Mus musculus), Q8BHY3;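 active means ratio plate-corrected score three or more library SD toward inhibition, starting fluorescence score within five deviations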;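 further: score derived from kinetic fluorescence span divided by baseline fluorescence per well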
697 NFkB conf = PMA/ionomycin-induced NF-kB reporter inhibitors, 697 retest, confirmation, B-cell NF-kB inhibitor project, cell-based, luminescence, single concentration | 35% of 2,000 active | shares compounds with 697 NFkB inh | 697 B-cell NF-kB luciferase, 16 h | inhibition, % at 4 µM; in the data active means inhibition mostly above about 28%, no sharp cut-off; inactive means mostly below about 22%
Large screens that a line does not name were inactive (follow-up assays come after a bar, where shown). The list is not random: actives were taken first. Their share in the collection is about 2.5%.

COc1ccc(C(=O)Nc2cccc(NC(=O)c3ccc(OC)c(OC)c3)n2)cc1OC	697 NFkB inh 39 | 697 NFkB conf 47
COc1ccc2[nH]c3c(c2c1)CCN1C(=O)C(CC(=O)NCc2cccc(C(F)(F)F)c2)C[C@H](C(=O)N(C(C)C)C(C)C)[C@@]31C (some centres not stated)	697 NFkB inh 35 (no result: aSyn UTR inh, Jurkat NFkB inh, KLF5 inh, TMEM16A inh) | 697 NFkB conf inactive
COc1ccc(-c2ccc(F)cc2)cc1[C@H]1[C@H]2C=CC[C@@H](C)[C@@H]2C(=O)N1Cc1ccccc1	697 NFkB inh 40 (no result: KLF5 inh) | 697 NFkB conf 46
CC1CN/C(=C\C(=O)c2ccccc2)C(=O)N1 (configuration not stated)	none
Cc1c(CCC(=O)NCCCN2CCCC2=O)c(=O)oc2c(C)c(O)ccc12	none
NC(=O)c1cc([N+](=O)[O-])ccc1NCc1ccc(O)cc1	697 NFkB inh 37 (no result: aSyn UTR inh, KLF5 inh) | 697 NFkB conf inactive
Cc1nc(COc2ccc(C(=O)NCc3ccccc3CN3CCCCC3)cc2)cs1	none (no result: aSyn UTR inh, KLF5 inh, TMEM16A inh)
Cc1ccc(S(=O)(=O)N2CCN(c3ncnc4sccc34)CC2)cc1C	none (no result: aSyn UTR inh, KLF5 inh, TMEM16A inh)
Cc1ccc(C(=O)O/N=C(\N)c2ccccc2)c(Cl)c1	aSyn UTR inh 85 | 697 NFkB conf inactive
O=C(NC(=O)N1CCN(C(c2ccccc2)c2ccccc2)CC1)c1ccccc1	697 NFkB inh 36 | 697 NFkB conf inactive
CC(C)(C)c1ccc(-n2ncc3c2CCCC3NC(=O)C2(C(N)=O)CC2)cc1 (configuration not stated)	697 NFkB inh 43 | 697 NFkB conf 83
Cc1ccc(-c2nc3cccnc3o2)cc1NC(=O)COc1ccc(Cl)cc1C	none
Cc1nnc(NC(=O)c2ccc3c(c2)OCO3)s1	none
CCOc1ccc(N(CC(=O)Nc2ccc(C)cc2)S(=O)(=O)c2c(C)noc2C)cc1	none
CCOc1ccc(-c2nnn(CC(=O)c3ccc4c(c3)OCCO4)n2)cc1	none
CCOCCCNc1nc2c(C)cccn2c(=O)c1/C=C1\SC(=S)N(C(C)CC)C1=O (configuration not stated)	697 NFkB inh 37 | 697 NFkB conf 32
CCN(CC)S(=O)(=O)c1cc(NC(=O)CCn2[nH]c(=O)ccc2=O)ccc1C	none (no result: aSyn UTR inh, KLF5 inh, TMEM16A inh)
CCC1(c2ccccc2)NC(=O)N(CC(=O)Nc2ccccc2C(=O)N2CCCCC2)C1=O (configuration not stated)	none (no result: KLF5 inh)
CCCCN(Cc1ccc(C(=O)N[C@H](C(=O)O)C(C)C)cc1)C(=O)C(c1ccccc1)c1ccccc1	none (no result: KLF5 inh)
Cc1c(OCc2ccc(C(=O)O)cc2)ccc2c(-c3ccccc3)cc(=O)oc12	697 NFkB inh 37 | 697 NFkB conf inactive
Cc1cc(Cn2nc(C(=O)NCc3cccc(Br)c3)cc2-c2ccccc2)on1	none (no result: aSyn UTR inh, KLF5 inh)
COc1cc(S(=O)(=O)N2CCN(Cc3ccc4c(c3)OCO4)CC2)ccc1NC(C)=O	none (no result: TMEM16A act, aSyn UTR inh, KLF5 inh, TMEM16A inh)
COc1ccccc1-c1nc(-c2ccc(Br)cc2)no1	none
c1ccc(-c2cn3c4c(sc3n2)CCCC4)cc1	aSyn UTR inh 117 | 697 NFkB conf inactive
CN1CC[C@]23c4ccccc4N[C@H]1[C@]21CCN(C)[C@H]3Nc2ccccc21	none (no result: aSyn UTR inh, KLF5 inh)
CCn1c(=S)[nH]c2cc(S(=O)(=O)N3CCCCC3)ccc21	697 NFkB inh 36 | 697 NFkB conf 30
O=C(Nc1ccc(S(=O)(=O)N2CCCC2)cc1)C1CC(=O)N(CCc2ccc(F)cc2)C1 (configuration not stated)	none (no result: aSyn UTR inh, KLF5 inh, TMEM16A inh)
CCN(Cc1ccccc1)C(c1ccncc1)c1nnnn1C(C)(C)C (configuration not stated)	none
C=C[C@@H]1c2cc(C)ccc2N(S(=O)(=O)c2ccc(C)cc2)[C@H](c2ccccc2)C1(C#N)S(=O)(=O)c1ccccc1 (some centres not stated)	none (no result: aSyn UTR inh, KLF5 inh, TMEM16A inh)
CC(Sc1nc(N)cc(N)n1)C(=O)NCCC1=CCCCC1 (configuration not stated)	none (no result: aSyn UTR inh, KLF5 inh, TMEM16A inh)
COc1ccc(C(=O)Nc2nnc(Cc3cccs3)s2)cc1OC	697 NFkB inh 36 | 697 NFkB conf 37
O=C1C(CO)C(CO)C(CO)C1CO (configuration not stated)	none (no result: aSyn UTR inh, 697 NFkB inh, Jurkat NFkB inh, KLF5 inh, TMEM16A inh)
COc1ccc2nc(C)cc(Sc3nc4ccccc4s3)c2c1	697 NFkB inh 42 | 697 NFkB conf 38
CCC(C)[C@H](N)c1nnc(SCC(=O)c2ccc(Cl)cc2)o1 (some centres not stated)	697 NFkB inh 44 | 697 NFkB conf 32
NS(=O)(=O)c1ccc(N=Nc2c(O)ccc3ccccc23)cc1	none
COc1cc(C(=O)O)ccc1OCC(=O)N1CCOCC1	697 NFkB inh 40 | 697 NFkB conf inactive
Cc1nn(CC(=O)N2CCCC2)c(=O)c2cc3cc(F)ccc3n12	none
O=C(Nc1nc(=S)ss1)c1c(F)cccc1F	none
CCOc1ccc(-n2c(-c3ccccc3)c[n+]3c2CCCCC3)cc1	697 NFkB inh 63 | 697 NFkB conf 64
COc1ccc(CCN(C)c2ccc(S(=O)(=O)N3CCCC3)cc2[N+](=O)[O-])cc1OC	none
CN1C(=O)CSc2ccc(NC(=O)N3CCN(c4ccccc4)CC3)cc21	697 NFkB inh 36 | 697 NFkB conf 31
CCN(C1CCS(=O)(=O)C1)S(=O)(=O)c1ccc(OC)c(OC)c1 (configuration not stated)	none (no result: KLF5 inh)
O=C(Nc1ccccn1)c1ccc(C(=O)c2ccccc2)cc1	none (no result: KLF5 inh)
COc1cc(-c2noc(C)c2/C=C/c2ccc(C(=O)O)cc2)cc(OC)c1OC	697 NFkB inh 37 | 697 NFkB conf inactive
Cc1cccnc1N1C(=O)c2ccc(C(=O)O)cc2C1=O	none
O=C(CCCc1ccccc1)NC1CC1	none
CCCCC(=O)Nc1nc2c(OC)ccc(OC)c2s1	697 NFkB inh 36 | 697 NFkB conf inactive
CCn1c(=O)cc(OCC(=O)NCc2ccc(C)o2)c2ccccc21	697 NFkB inh 36 | 697 NFkB conf 42
O=C(Nc1cccc(S(=O)(=O)Nc2ccc(Cl)cc2)c1)c1ccc(Cl)nc1	697 NFkB inh 57 | 697 NFkB conf 53
CCNC(=S)N=Nc1c(O)n(Cc2ccc(Cl)cc2)c2ccccc12	none
Cc1cc(Br)c(S(=O)(=O)NCc2ccncc2)cc1C	none
Cn1nnnc1SCc1nnc(-c2ccccc2Br)o1	none

Assay outcomes deposited in PubChem BioAssay by several laboratories.
